In PubChem BioAssay (EPA / NIEHS):
Inconclusive results are not listed. Calls of active or inactive are those of the source. The calls were made as follows, unless noted: active = hit-call score of the fitted dose curve at least 0.9, where 1 is the maximum; inactive = score below 0.9.

Assays:
[1] = ATG_TAL_CIS: Attagene CIS-FACTORIAL HepG2 Assay for human TAL Basal Promoter (AID 2282966); details: HepG2 Attagene cis-factorial TAL promoter reporter; actives raise or lower the signal;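 also: background control endpoint measuring basal TAL promoter reporter mRNA not a specific factor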
Outline: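 Background-control endpoint: basal TAL promoter reporter transcripts in transiently transfected HepG2, measured 24 h after dosing. Read-out by RT-PCR with fluorescent primer extension and capillary electrophoresis; gain or loss of signal fitted relative to DMSO.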

[2] = ATG_TGFb_CIS: Attagene CIS-FACTORIAL HepG2 Assay for human Transforming Growth Factor (TGF) (AID 2282967); details: HepG2 Attagene CIS TGFb reporter, mRNA transcription; actives raise or lower the signal
Outline: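 HepG2 cells transiently transfected with cis-promoter-driven multiple reporter units measure endogenous TF activity; reporter mRNA quantified at 24 h by RT-PCR, FAM labeling, HpaI digestion and capillary electrophoresis. Bidirectional fit vs DMSO.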

[3] = biological target: Nuclear receptor subfamily 1 group I member 3 (Homo sapiens) (UniProt Q14994); experiment: ATG_CAR_TRANS: Attagene TRANS-FACTORIAL HepG2 Assay for human Constitutive Androstane Receptor (CAR) (AID 2282969; active = hit-call score of the fitted dose curve at least 0.9, where 1 is the maximum;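 also: activators raise reporter mRNA above DMSO so AC50 marks induction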); details: HepG2 Attagene TRANS-FACTORIAL CAR reporter
Outline: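 Signal is reporter mRNA induction relative to DMSO, measured 24 h after dosing by RT-PCR with fluorescent primer extension and capillary electrophoresis. Human HepG2 liver cells carried transiently transfected chimeric NR-Gal4/GAL4-UAS reporter constructs.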

[4] = biological target: X-box-binding protein 1 (Homo sapiens) (UniProt P17861); experiment: ATG_Xbp1_CIS: Attagene CIS-FACTORIAL HepG2 Assay for human X-box Binding Protein 1 (XBP1) (AID 2282972); details: HepG2 XBP1 cis-element reporter, Attagene multiplex; actives raise or lower the signal
Outline: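 Read-out: fluorescent reporter mRNA fragments resolved by capillary electrophoresis after RT-PCR. Human HepG2 liver cells carried transfected cis-promoter reporter units and were exposed to chemicals for 24 hours. Gain or loss of signal fitted relative to DMSO baseline.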

[5] = ATG_M_19_TRANS: Attagene TRANS-FACTORIAL HepG2 Assay for M19 Transcription Factor (Internal Marker) (AID 2282974; active = hit-call score of the fitted dose curve at least 0.9, where 1 is the maximum); details: HepG2 Attagene TRANS-FACTORIAL M19 internal marker reporter
Outline: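 Background-control readout: after 24 h chemical exposure of transfected HepG2 carrying GAL4-driven reporter units, RNA was reverse-transcribed, amplified, fluorescently labeled and sized by capillary electrophoresis; gain-of-signal fit against DMSO.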

[6] = ATG_GAL4_TRANS: Attagene TRANS-FACTORIAL HepG2 Assay for GAL4 (Internal Marker) (AID 2282976; active = hit-call score of the fitted dose curve at least 0.9, where 1 is the maximum); details: HepG2 Attagene TRANS GAL4 internal marker reporter
Outline: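 In transfected human HepG2 liver cells dosed 24 h, GAL4 reporter mRNA serves as a baseline marker. Detection by RT-PCR with fluorescent capillary electrophoresis, activity fitted upward relative to DMSO.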

[7] = biological target: Steroid hormone receptor ERR1 (Homo sapiens) (UniProt P11474); experiment: ATG_ERRa_TRANS: Attagene TRANS-FACTORIAL HepG2 Assay for human Estrogen-Related Receptor alpha (ERRa) (AID 2282971; active = hit-call score of the fitted dose curve at least 0.9, where 1 is the maximum); details: HepG2 Attagene TRANS reporter, ERRa transactivation
Outline: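 Reporter transcripts from ERRa-Gal4 chimera activity measured in transiently transfected human HepG2 cells 24 hours after dosing, using RT-PCR with 6-FAM primer extension, HpaI digestion and capillary electrophoresis; DMSO is baseline.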

[8] = biological target: Estrogen-related receptor gamma (Homo sapiens) (UniProt P62508); experiment: ATG_ERRg_TRANS: Attagene TRANS-FACTORIAL HepG2 Assay for human Estrogen-Related Receptor gamma (ERRg) (AID 2282977; active = hit-call score of the fitted dose curve at least 0.9, where 1 is the maximum;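 also: hits increase reporter signal over DMSO so potencies reflect activators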); details: HepG2 Attagene TRANS reporter, ERRg transactivation
Outline: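 Exogenous NR-Gal4 chimera activity measured as reporter transcript induction after 24 h in transiently transfected HepG2 cells. RNA reverse-transcribed, PCR-amplified, 6-FAM-labelled and resolved by capillary electrophoresis; increase over DMSO baseline.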

[9] = biological target: Estrogen receptor (Homo sapiens) (UniProt P03372); experiment: ATG_ERa_TRANS: Attagene TRANS-FACTORIAL HepG2 Assay for human Estrogen Receptor alpha (ERa) (AID 2282970; active = hit-call score of the fitted dose curve at least 0.9, where 1 is the maximum); details: HepG2 Attagene TRANS ERa GAL4 reporter, mRNA
Outline: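 Reporter transcripts were measured 24 h after dosing by RT-PCR with fluorescent primer extension and capillary electrophoresis. The system is transiently transfected HepG2 expressing exogenous NR-Gal4 chimeras driving GAL4-UAS reporters; DMSO is the baseline.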

[10] = ATG_VDRE_CIS: Attagene CIS-FACTORIAL HepG2 Assay for human Vitamin D Receptor Element (VDRE) (AID 2282968); details: HepG2 VDRE cis-reporter transcription, actives raise or lower the signal
Outline: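 Readout is VDRE-driven reporter mRNA reflecting endogenous factor activity in human HepG2 cells, sampled 24 h post-dose. Quantification used labelled RT-PCR products separated by capillary electrophoresis; bidirectional analysis relative to DMSO.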

Measured: AC50

X-box-binding protein 1 (Homo sapiens), sequence (P17861 whole entry, looked up, the tested form may be a part): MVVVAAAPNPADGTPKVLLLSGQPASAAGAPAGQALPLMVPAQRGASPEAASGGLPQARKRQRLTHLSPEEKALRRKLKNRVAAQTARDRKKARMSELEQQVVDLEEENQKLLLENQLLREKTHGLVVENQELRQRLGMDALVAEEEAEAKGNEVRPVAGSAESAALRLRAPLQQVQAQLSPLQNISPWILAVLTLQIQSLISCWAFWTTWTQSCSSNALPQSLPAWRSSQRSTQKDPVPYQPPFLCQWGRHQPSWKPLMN
Estrogen-related receptor gamma (Homo sapiens), sequence (P62508 whole entry, looked up, the tested form may be a part): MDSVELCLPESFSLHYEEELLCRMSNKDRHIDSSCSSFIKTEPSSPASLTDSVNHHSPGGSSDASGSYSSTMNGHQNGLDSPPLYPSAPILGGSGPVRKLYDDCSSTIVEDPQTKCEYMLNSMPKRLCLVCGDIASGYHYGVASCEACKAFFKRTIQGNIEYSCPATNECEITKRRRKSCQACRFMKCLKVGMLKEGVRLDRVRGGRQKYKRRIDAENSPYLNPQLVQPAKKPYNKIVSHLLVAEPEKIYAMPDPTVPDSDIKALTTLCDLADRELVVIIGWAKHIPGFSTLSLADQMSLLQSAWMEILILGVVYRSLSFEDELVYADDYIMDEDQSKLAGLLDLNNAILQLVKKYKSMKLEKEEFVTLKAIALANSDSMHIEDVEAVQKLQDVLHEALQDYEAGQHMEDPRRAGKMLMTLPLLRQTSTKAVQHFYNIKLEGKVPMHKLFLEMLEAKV
Nuclear receptor subfamily 1 group I member 3 (Homo sapiens), sequence (Q14994 whole entry, looked up, the tested form may be a part): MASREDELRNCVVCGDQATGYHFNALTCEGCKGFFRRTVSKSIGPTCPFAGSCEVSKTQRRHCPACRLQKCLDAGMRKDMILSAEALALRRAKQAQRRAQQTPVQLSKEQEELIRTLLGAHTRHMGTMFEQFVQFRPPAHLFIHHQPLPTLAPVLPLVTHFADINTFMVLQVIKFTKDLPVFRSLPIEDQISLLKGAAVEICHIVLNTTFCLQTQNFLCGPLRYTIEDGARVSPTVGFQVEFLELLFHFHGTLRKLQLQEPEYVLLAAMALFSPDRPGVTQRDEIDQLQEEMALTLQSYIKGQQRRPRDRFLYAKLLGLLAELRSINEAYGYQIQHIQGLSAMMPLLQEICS
Estrogen receptor (Homo sapiens), sequence (P03372 whole entry, looked up, the tested form may be a part): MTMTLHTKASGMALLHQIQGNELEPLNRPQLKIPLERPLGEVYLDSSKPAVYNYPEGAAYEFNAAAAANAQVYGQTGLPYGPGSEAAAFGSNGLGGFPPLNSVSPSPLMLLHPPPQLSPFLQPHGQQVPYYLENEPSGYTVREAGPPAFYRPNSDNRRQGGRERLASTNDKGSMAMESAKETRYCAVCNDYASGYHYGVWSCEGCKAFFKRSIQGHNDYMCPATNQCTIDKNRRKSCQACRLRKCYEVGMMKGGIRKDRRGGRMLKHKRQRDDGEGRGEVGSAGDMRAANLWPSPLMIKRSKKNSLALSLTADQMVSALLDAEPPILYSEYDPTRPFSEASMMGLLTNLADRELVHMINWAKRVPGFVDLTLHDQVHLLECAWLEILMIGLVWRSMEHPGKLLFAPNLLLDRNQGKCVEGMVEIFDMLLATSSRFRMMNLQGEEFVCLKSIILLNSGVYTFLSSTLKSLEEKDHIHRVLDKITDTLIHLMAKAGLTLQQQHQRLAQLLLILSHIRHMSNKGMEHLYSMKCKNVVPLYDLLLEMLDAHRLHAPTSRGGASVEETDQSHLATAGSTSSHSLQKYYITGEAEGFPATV
Steroid hormone receptor ERR1 (Homo sapiens), sequence (P11474 whole entry, looked up, the tested form may be a part): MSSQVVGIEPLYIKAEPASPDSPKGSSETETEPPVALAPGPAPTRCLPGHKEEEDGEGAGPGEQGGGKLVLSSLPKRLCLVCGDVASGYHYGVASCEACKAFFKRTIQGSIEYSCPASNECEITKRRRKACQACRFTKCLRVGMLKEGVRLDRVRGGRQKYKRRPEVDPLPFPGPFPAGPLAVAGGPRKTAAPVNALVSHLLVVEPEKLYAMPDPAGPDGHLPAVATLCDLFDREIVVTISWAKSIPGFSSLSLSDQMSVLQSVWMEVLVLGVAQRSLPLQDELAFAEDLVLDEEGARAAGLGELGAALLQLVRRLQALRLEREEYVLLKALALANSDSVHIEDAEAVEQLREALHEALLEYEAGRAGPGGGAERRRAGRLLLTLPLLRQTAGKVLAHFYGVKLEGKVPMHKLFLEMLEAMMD

CN(C)C(=N)N=C(N)N
inactive: [1] | [2] | [3] | [4] | [5] | [6]

CC(CN1c2ccccc2Sc2ccccc21)N(C)C (centres undefined)
inactive: [2] | [5]
active: [1] 50.2 µM | [4] 24.2 µM

COCCCOc1ccnc(CS(=O)c2nc3ccccc3[nH]2)c1C (centres undefined)
inactive: [1] | [2] | [7] | [4] | [8]

CC1(C)[C@@H]2CC[C@@]1(C)[C@H](O)C2
inactive: [1] | [2] | [4] | [5] | [6]

CC1(C)[C@H]2CC[C@]1(C)[C@H](O)C2
inactive: [1] | [2] | [3] | [4] | [6]

OC1OC[C@@H](O)[C@H](O)[C@H]1O (some centres undefined)
inactive: [1] | [2] | [4] | [5]

O=c1[nH]c(=O)n([C@H]2CCCO2)cc1F
inactive: [1] | [2] | [4]

CNCCO
inactive: [1] | [2] | [4] | [5]

COc1ccc(Nc2ccccc2)c(C)c1
inactive: [1] | [2] | [7] | [4] | [8]
active: [9] 7.87 µM

C=CC(=O)OCCOCCOCC
inactive: [1] | [2] | [5] | [8]
active: [4] 135 µM

O=C[C@H](O)[C@H](O)[C@H](O)CO
inactive: [1] | [2] | [3] | [4] | [6]

CC(C)(C)c1n[nH]c(=S)n(N)c1=O
not listed: [1] | [6] | [8]
inactive: all other assays above

O=C(O)CCSCCC(=O)O
inactive: [1] | [2] | [9] | [4] | [5] | [6]

CC(=O)O[C@H](CC(=O)[O-])C[N+](C)(C)C
inactive: [1] | [2] | [7] | [4] | [5] | [8]

Cc1cccc(Nc2ccccc2C(=O)O)c1C
inactive: [1] | [2] | [4] | [5] | [6]

Clc1ccc2c(c1)C(N1CCNCC1)=Nc1ccccc1O2
inactive: [1] | [2] | [6]
active: [9] 50.1 µM | [4] 33.4 µM

O=C[C@@H](O)[C@H](O)[C@H](O)CO
inactive: [1] | [2] | [3] | [4] | [6]

CCCCCCCCCCN
inactive: [1] | [2] | [4] | [5]

Cc1ccc(S)cc1
active: [9] 25.4 µM | [4] 53.5 µM
inactive: [1] | [2] | [5]

CCCCCCCCCCCCN
inactive: [1] | [2] | [3] | [4] | [5] | [6]

CC(=O)Nc1ccc(CC(=O)O)cc1
inactive: [1] | [2] | [9] | [4] | [5] | [6]

CCCCCCCCCCCCSC
inactive: [2] | [3] | [4]

CCC/C=C/C=O
inactive: [2] | [4] | [5]

COC(=O)C1=C(C)NC(C)=C(C(=O)OCCN(C)Cc2ccccc2)C1c1cccc([N+](=O)[O-])c1 (centres undefined)
inactive: [9] | [4] | [5]
active: [2] 131 µM | [10] 0.227 µM

CC(C)C[C@H]1C(=O)N2CCC[C@H]2[C@]2(O)O[C@](NC(=O)[C@@H]3C=C4c5cccc6[nH]c(Br)c(c56)C[C@H]4N(C)C3)(C(C)C)C(=O)N12
active: [10] 1.3 µM
not listed: [1] | [3] | [9]
inactive: all other assays above

CO[Si](CCCn1c(=O)n(CCC[Si](OC)(OC)OC)c(=O)n(CCC[Si](OC)(OC)OC)c1=O)(OC)OC
inactive: [2] | [10] | [3] | [4] | [5] | [6]

CC(=O)C(=O)O
inactive: [2] | [10] | [4] | [6]

C=COCCOCCOCCOC=C
inactive: [2] | [10] | [3] | [4] | [6]

C=C(C)C(=O)OCc1ccccc1
inactive: [2] | [10] | [9] | [7] | [4] | [5]

BrC1CCC(Br)C(Br)CCC(Br)C(Br)CCC1Br (centres undefined)
active: [10] 2.52 µM | [4] 45.5 µM
inactive: [2] | [9] | [7] | [5]

CCOc1ccccc1OCC
inactive: [2] | [10] | [4]

OCC(CO)(CO)COCC(CO)(CO)CO
inactive: [2] | [10] | [3] | [4] | [6]

Nc1nc2ccc([N+](=O)[O-])cc2s1
inactive: [2] | [10] | [4] | [5]
